For 5 compounds, outcome and AC50 results are on record in PubChem BioAssay (EPA / NIEHS).

Records with an inconclusive call do not appear. Activity calls are given as the source filed them. How the source made its calls, unless noted: active means hit-call score of the fitted dose curve at least 0.9, where 1 is the maximum; inconclusive means response in the unintended direction; inactive means score below 0.9.

Assay [1] is described as follows: ATG_TAL_CIS: Attagene CIS-FACTORIAL HepG2 Assay for human TAL Basal Promoter (AID 2282966; active means hit-call score of the fitted dose curve at least 0.9, where 1 is the maximum; inactive means score below 0.9;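 further: background control endpoint measuring basal TAL promoter reporter mRNA not a specific factor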). The settings on record: HepG2 Attagene cis-factorial TAL promoter reporter; actives raise or lower the signal. The method, boiled down: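 Steps: transfect HepG2 with multiple reporter transcription units; dose 24 h; isolate RNA, reverse-transcribe, PCR-amplify, label with 6-FAM, digest with HpaI; resolve by capillary electrophoresis. Bidirectional fitting against DMSO baseline.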

The nature of assay [2]: ATG_TGFb_CIS: Attagene CIS-FACTORIAL HepG2 Assay for human Transforming Growth Factor (TGF) (AID 2282967; active means hit-call score of the fitted dose curve at least 0.9, where 1 is the maximum; inactive means score below 0.9). The conditions noted are these: HepG2 Attagene CIS TGFb reporter, mRNA transcription; actives raise or lower the signal. The method, boiled down: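 Liver HepG2 line, cis-factorial reporter panel, 24 h dosing. Quantitation: RT-PCR products labeled with 6-FAM, cut with HpaI, resolved by capillary electrophoresis; DMSO-referenced bidirectional analysis.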

Assay [3] can be described thus: ATG_VDRE_CIS: Attagene CIS-FACTORIAL HepG2 Assay for human Vitamin D Receptor Element (VDRE) (AID 2282968; active means hit-call score of the fitted dose curve at least 0.9, where 1 is the maximum; inactive means score below 0.9). The settings on record: HepG2 VDRE cis-reporter transcription, actives raise or lower the signal. The method, boiled down:
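Cell-based multiplexed reporter format in human liver HepG2 cells, 24 h post-dose. Fluorescence from capillary electrophoresis of reporter cDNA gives the signal, with DMSO as negative control and baseline.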

Assay [4] concerns the target Steroid hormone receptor ERR1 (Homo sapiens) (UniProt P11474). The assay can be described thus: ATG_ERRa_TRANS: Attagene TRANS-FACTORIAL HepG2 Assay for human Estrogen-Related Receptor alpha (ERRa) (AID 2282971). The conditions noted are these: HepG2 Attagene TRANS reporter, ERRa transactivation. Put shortly: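 Signal gain relative to DMSO for an ERRa-Gal4 chimeric receptor, read as reporter mRNA by RT-PCR/capillary electrophoresis. Human HepG2 liver cells, transient multiplex reporter transfection, 24 h chemical exposure.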

Assay [5] addresses X-box-binding protein 1 (Homo sapiens) (UniProt P17861). Briefly: ATG_Xbp1_CIS: Attagene CIS-FACTORIAL HepG2 Assay for human X-box Binding Protein 1 (XBP1) (AID 2282972; active means hit-call score of the fitted dose curve at least 0.9, where 1 is the maximum; inactive means score below 0.9). The settings on record: HepG2 XBP1 cis-element reporter, Attagene multiplex; actives raise or lower the signal. Put shortly: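 HepG2, transient MRTU transfection (cis-promoter driven), 24 h compound exposure. Total RNA → oligo(dT) RT → PCR → 6-FAM labeling → HpaI cut → CE. Bidirectional fit vs DMSO.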

Assay [6] concerns the target Estrogen-related receptor gamma (Homo sapiens) (UniProt P62508). Briefly: ATG_ERRg_TRANS: Attagene TRANS-FACTORIAL HepG2 Assay for human Estrogen-Related Receptor gamma (ERRg) (AID 2282977).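 Further: hits increase reporter signal over DMSO so potencies reflect activators.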 The settings on record: HepG2 Attagene TRANS reporter, ERRg transactivation. Put shortly: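 HepG2 cells transiently transfected with multiplexed GAL4-UAS reporter units and chimeric NR-Gal4 constructs were exposed to test chemicals for 24 h. Reporter mRNA was measured by RT-PCR, 6-FAM primer extension, HpaI digestion and capillary electrophoresis; gain-of-signal versus DMSO.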

For assay [7], the target named is Bile acid receptor (Homo sapiens) (UniProt Q96RI1). The assay can be described thus: ATG_FXR_TRANS: Attagene TRANS-FACTORIAL HepG2 Assay for Farnesoid X Receptor (FXR) (AID 2282979).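 Further: hits raise reporter mRNA above DMSO so AC50 marks FXR activation.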 The conditions noted are these: HepG2 Attagene TRANS FXR-GAL4 reporter transcription. The method, boiled down: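 After 24 h chemical treatment of transfected HepG2 cells, GAL4-UAS reporter transcripts driven by an exogenous FXR-GAL4 fusion were measured by RT-PCR and capillary electrophoresis. Increases over DMSO were fitted.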

Assay [8] has as its target Hepatocyte nuclear factor 4-alpha (Homo sapiens) (UniProt P41235). The assay can be described thus: ATG_HNF4a_TRANS: Attagene TRANS-FACTORIAL HepG2 Assay for human Hepatocyte Nuclear Factor 4 alpha (HNF4a) (AID 2282982). The conditions noted are these: HepG2 HNF4a transactivation reporter, mRNA readout. Put shortly:
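Gain-of-signal mRNA induction, relative to DMSO vehicle, was read after 24 h compound treatment of HepG2 cells bearing transfected GAL4-UAS reporters. Detection used RT-PCR, 6-FAM primer extension and capillary electrophoresis.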

The nature of assay [9]: ATG_M_06_TRANS: Attagene TRANS-FACTORIAL HepG2 Assay for M06 Transcription Factor (Internal Marker) (AID 2282983). The settings on record: HepG2 Attagene TRANS M06 internal marker reporter. The method, boiled down: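 Internal-marker background readout from a multiplexed TRANS reporter system in HepG2; 24 h dosing; mRNA induction quantified by RT-PCR plus capillary electrophoresis fluorescence; DMSO as negative control and baseline.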

The nature of assay [10]: ATG_M_32_TRANS: Attagene TRANS-FACTORIAL HepG2 Assay for M32 Transcription Factor (Internal Marker) (AID 2282984).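 On outcome: transcript level of a background control reporter unit measured by RT-PCR and capillary electrophoresis.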 The settings on record: HepG2 Attagene TRANS M32 internal marker reporter. Put shortly:
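Capillary electrophoresis of 6-FAM-labelled reporter fragments gives the signal; data fitted for gain over DMSO negative control. Source: HepG2 cells bearing transient multiple reporter transcription units, 24 h exposure.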

For assay [11], the target named is Nuclear receptor subfamily 4 group A member 2 (Homo sapiens) (UniProt P43354). Briefly: ATG_NURR1_TRANS: Attagene TRANS-FACTORIAL HepG2 Assay for human Nuclear Receptor Related Protein 1 (NURR1) (AID 2282985). The settings on record: HepG2 Attagene TRANS reporter, mRNA readout. Put shortly:
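HepG2 / transient MRTU transfection / 24 h compound exposure / RT-PCR + CE fluorescence of reporter mRNA / gain-of-signal vs DMSO.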

Assay [12] concerns the target Transcriptional activator Myb (Homo sapiens) (UniProt P10242). The assay can be described thus: ATG_Myb_CIS: Attagene CIS-FACTORIAL HepG2 Assay for human Myeloblastosis (Myb) Proto-Oncogene Transcription Factor (AID 2282986; active means hit-call score of the fitted dose curve at least 0.9, where 1 is the maximum; inactive means score below 0.9). The settings on record: HepG2 Attagene CIS-FACTORIAL Myb reporter transcription; actives raise or lower the signal. Put shortly: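 HepG2 cells were transiently transfected with cis-regulated multiple reporter transcription units reflecting endogenous Myb activity, then exposed to compound for 24 hours. Reporter mRNA was measured by RT-PCR with capillary electrophoresis; bidirectional fitting versus DMSO baseline.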

Assay [13] deals with Nuclear respiratory factor 1 (Homo sapiens) (UniProt Q16656). Briefly: ATG_NRF1_CIS: Attagene CIS-FACTORIAL HepG2 Assay for human Nuclear Respiratory Factor 1 (NRF1) Orphan Gene (AID 2282987; active means hit-call score of the fitted dose curve at least 0.9, where 1 is the maximum; inactive means score below 0.9). The conditions noted are these: HepG2 NRF1 cis-element reporter, Attagene multiplex; actives raise or lower the signal. Put shortly: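 HepG2 cells transiently transfected with multiple reporter transcription units under cis-regulatory promoter control, so endogenous transcription-factor activity is read. After 24 h compound exposure, reporter mRNA quantified by RT-PCR, fluorescent labelling, HpaI digestion and capillary electrophoresis; bidirectional fitting versus DMSO.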

In assay [14] the target is Estrogen receptor (Homo sapiens) (UniProt P03372). Briefly: ATG_ERa_TRANS: Attagene TRANS-FACTORIAL HepG2 Assay for human Estrogen Receptor alpha (ERa) (AID 2282970). The settings on record: HepG2 Attagene TRANS ERa GAL4 reporter, mRNA. The method, boiled down: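 Multiplexed cell-based reporter format in HepG2: chimeric ERa-Gal4 protein drives GAL4-UAS reporter transcription. Fluorescent reporter mRNA quantified by capillary electrophoresis 24 hours after dosing; endpoint fitted as signal gain against DMSO.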

A short description of assay [15]: ATG_M_19_TRANS: Attagene TRANS-FACTORIAL HepG2 Assay for M19 Transcription Factor (Internal Marker) (AID 2282974). The conditions noted are these: HepG2 Attagene TRANS-FACTORIAL M19 internal marker reporter. Put shortly: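 HepG2 cells transiently transfected with multiple GAL4-UAS reporter transcription units were exposed to chemicals for 24 h. Reporter mRNA was read by RT-PCR, 6-FAM primer extension, HpaI digestion and capillary electrophoresis; gain of signal fitted relative to DMSO.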

The nature of assay [16]: ATG_GAL4_TRANS: Attagene TRANS-FACTORIAL HepG2 Assay for GAL4 (Internal Marker) (AID 2282976). The conditions noted are these: HepG2 Attagene TRANS GAL4 internal marker reporter. Put shortly: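 Liver HepG2 line bearing multiplexed GAL4-UAS reporter constructs; 24 h chemical treatment. Transcripts were quantified as fluorescent fragments on capillary electrophoresis after RT-PCR and HpaI cut, with activity fitted upward from DMSO.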

Assay [17] has as its target Oxysterols receptor LXR-beta (Homo sapiens) (UniProt P55055). Briefly: ATG_LXRb_TRANS: Attagene TRANS-FACTORIAL HepG2 Assay for human Liver X Receptor beta (LXRb) (AID 2282981). The conditions noted are these: HepG2 Attagene TRANS GAL4-LXRb reporter, mRNA. Put shortly:
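Gain-of-signal mRNA reporter endpoint, DMSO as negative control. Transiently transfected HepG2 cells carrying the NR-Gal4 chimera and GAL4-UAS reporter units were treated 24 h; transcripts quantified by RT-PCR and capillary electrophoresis fluorescence.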

Assay [18] deals with Oxysterols receptor LXR-alpha (Homo sapiens) (UniProt Q13133). Briefly: ATG_LXRa_TRANS: Attagene TRANS-FACTORIAL HepG2 Assay for human Liver X Receptor alpha (LXRa) (AID 2282980). The conditions noted are these: HepG2 Attagene TRANS reporter, LXRa transactivation. Put shortly: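 In this multiplexed TRANS system, compounds act on HepG2 cells carrying GAL4-UAS reporter units and a receptor-GAL4 fusion for 24 h. Induced reporter RNA is amplified, fluorescently labelled and sized by capillary electrophoresis, with DMSO as baseline.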
Oxysterols receptor LXR-alpha (Homo sapiens), sequence (Q13133 whole entry, looked up, the tested form may be a part): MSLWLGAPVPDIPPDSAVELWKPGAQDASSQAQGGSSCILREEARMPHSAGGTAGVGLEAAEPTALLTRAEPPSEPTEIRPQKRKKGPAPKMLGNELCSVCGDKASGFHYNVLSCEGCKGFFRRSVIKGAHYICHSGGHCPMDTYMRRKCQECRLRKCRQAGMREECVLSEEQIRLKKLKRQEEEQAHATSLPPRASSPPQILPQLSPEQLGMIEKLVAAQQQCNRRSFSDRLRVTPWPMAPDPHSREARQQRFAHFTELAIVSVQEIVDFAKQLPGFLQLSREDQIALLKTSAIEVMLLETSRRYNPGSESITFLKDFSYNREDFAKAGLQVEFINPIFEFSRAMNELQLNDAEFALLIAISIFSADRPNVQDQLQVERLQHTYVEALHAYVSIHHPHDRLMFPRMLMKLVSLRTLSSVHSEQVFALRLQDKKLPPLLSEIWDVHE

Oxysterols receptor LXR-beta (Homo sapiens), sequence (P55055 whole entry, looked up, the tested form may be a part): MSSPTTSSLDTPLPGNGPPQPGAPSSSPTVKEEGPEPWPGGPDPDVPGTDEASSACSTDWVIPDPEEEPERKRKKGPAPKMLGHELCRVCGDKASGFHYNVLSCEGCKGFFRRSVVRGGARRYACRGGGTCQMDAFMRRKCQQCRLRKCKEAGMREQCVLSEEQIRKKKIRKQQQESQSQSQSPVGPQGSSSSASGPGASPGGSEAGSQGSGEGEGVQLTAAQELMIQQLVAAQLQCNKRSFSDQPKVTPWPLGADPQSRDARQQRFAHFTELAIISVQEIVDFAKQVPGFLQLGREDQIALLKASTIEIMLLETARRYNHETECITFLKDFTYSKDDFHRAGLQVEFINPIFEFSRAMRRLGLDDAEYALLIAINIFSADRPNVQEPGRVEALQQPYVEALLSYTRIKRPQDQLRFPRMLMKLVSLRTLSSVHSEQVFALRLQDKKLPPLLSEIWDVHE
Nuclear respiratory factor 1 (Homo sapiens), sequence (Q16656 whole entry, looked up): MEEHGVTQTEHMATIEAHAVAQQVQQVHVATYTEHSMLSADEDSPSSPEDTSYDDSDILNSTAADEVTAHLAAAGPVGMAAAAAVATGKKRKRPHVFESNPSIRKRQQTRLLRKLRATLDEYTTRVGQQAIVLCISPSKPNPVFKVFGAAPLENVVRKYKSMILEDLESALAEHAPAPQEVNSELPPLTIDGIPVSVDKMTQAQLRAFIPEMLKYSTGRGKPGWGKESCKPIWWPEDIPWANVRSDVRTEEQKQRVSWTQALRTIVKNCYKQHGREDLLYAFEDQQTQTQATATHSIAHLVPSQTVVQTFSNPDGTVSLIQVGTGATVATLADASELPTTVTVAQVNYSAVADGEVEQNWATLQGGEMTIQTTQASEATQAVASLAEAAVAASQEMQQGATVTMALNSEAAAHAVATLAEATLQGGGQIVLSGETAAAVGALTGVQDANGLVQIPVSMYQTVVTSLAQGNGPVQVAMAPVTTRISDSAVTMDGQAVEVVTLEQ
X-box-binding protein 1 (Homo sapiens), sequence (P17861 whole entry, looked up): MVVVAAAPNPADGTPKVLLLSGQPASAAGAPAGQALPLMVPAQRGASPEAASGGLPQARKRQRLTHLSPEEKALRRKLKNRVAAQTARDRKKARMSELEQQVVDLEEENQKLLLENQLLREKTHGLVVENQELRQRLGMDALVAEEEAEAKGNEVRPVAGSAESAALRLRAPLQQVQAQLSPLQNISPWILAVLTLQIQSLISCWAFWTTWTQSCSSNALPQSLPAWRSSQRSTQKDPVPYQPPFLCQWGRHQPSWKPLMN
Estrogen receptor (Homo sapiens), sequence (P03372 whole entry, looked up, the tested form may be a part): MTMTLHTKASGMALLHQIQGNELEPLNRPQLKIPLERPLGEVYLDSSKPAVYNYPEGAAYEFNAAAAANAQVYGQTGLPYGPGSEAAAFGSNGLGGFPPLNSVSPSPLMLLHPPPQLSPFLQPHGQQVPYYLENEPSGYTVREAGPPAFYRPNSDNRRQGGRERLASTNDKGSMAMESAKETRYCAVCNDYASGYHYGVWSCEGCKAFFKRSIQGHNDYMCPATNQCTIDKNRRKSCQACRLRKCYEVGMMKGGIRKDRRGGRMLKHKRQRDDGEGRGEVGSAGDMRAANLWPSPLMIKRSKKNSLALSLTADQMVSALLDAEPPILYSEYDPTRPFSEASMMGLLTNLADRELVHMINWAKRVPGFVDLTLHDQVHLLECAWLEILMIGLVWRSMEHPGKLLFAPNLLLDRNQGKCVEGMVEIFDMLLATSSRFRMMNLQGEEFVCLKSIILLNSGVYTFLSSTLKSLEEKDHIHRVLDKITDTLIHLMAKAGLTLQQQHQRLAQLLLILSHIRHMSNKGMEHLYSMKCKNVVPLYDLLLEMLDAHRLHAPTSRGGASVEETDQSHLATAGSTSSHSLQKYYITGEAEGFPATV
Hepatocyte nuclear factor 4-alpha (Homo sapiens), sequence (P41235 whole entry, looked up, the tested form may be a part): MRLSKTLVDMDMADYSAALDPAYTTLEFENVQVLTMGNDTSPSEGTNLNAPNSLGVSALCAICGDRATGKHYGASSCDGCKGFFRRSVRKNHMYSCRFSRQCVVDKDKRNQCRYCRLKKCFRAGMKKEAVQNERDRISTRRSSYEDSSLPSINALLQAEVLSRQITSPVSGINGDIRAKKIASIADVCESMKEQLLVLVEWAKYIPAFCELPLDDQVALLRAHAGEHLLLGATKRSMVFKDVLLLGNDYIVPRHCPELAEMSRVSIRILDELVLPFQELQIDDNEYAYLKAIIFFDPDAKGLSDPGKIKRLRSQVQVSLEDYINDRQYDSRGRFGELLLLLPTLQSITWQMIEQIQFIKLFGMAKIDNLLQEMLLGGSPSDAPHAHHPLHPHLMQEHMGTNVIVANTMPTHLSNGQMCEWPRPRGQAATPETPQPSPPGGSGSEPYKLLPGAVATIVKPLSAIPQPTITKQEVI
Transcriptional activator Myb (Homo sapiens), sequence (P10242 whole entry, looked up): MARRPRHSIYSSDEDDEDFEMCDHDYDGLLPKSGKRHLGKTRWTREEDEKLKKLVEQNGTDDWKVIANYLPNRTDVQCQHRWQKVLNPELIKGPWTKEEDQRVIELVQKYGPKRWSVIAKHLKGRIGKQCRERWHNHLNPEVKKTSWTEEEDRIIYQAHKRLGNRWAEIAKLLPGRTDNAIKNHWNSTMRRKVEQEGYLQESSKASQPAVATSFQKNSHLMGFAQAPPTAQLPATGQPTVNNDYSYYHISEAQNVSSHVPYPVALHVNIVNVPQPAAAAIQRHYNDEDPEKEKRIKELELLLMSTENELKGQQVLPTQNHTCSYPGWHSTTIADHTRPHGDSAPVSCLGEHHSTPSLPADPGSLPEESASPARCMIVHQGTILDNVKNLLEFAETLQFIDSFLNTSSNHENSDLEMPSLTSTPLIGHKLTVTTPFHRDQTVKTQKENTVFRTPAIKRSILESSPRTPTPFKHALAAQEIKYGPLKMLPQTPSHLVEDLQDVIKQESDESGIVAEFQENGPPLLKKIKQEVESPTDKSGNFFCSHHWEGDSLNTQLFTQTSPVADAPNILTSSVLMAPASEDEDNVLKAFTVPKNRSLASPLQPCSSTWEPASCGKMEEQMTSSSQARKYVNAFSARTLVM
Nuclear receptor subfamily 4 group A member 2 (Homo sapiens), sequence (P43354 whole entry, looked up): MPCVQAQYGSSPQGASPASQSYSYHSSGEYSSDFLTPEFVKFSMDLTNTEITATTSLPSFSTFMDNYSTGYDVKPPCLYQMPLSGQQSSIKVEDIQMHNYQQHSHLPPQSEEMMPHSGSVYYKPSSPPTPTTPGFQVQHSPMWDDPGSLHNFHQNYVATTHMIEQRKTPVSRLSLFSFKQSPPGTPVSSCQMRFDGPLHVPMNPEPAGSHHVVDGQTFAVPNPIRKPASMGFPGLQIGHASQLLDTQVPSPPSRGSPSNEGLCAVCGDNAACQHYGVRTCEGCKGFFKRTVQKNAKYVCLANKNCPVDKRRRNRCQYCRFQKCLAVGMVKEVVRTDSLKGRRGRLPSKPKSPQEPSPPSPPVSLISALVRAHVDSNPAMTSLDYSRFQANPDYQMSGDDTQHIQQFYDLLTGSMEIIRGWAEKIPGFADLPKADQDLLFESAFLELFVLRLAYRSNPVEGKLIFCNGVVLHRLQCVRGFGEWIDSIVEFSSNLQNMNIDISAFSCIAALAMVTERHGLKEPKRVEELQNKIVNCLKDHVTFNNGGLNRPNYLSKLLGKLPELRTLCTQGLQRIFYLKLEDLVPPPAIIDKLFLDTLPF
Steroid hormone receptor ERR1 (Homo sapiens), sequence (P11474 whole entry, looked up, the tested form may be a part): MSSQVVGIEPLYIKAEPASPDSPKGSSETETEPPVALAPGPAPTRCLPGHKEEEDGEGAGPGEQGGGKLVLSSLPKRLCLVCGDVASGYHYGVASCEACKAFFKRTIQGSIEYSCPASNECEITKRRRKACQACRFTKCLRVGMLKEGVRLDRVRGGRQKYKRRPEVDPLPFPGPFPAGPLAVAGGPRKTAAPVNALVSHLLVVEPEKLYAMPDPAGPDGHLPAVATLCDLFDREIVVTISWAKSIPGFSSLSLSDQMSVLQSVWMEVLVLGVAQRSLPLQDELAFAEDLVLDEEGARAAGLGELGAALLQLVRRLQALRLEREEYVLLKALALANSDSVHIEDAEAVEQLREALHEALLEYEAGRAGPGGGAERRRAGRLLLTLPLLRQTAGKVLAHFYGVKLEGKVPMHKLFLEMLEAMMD
Bile acid receptor (Homo sapiens), sequence (Q96RI1 whole entry, looked up, the tested form may be a part): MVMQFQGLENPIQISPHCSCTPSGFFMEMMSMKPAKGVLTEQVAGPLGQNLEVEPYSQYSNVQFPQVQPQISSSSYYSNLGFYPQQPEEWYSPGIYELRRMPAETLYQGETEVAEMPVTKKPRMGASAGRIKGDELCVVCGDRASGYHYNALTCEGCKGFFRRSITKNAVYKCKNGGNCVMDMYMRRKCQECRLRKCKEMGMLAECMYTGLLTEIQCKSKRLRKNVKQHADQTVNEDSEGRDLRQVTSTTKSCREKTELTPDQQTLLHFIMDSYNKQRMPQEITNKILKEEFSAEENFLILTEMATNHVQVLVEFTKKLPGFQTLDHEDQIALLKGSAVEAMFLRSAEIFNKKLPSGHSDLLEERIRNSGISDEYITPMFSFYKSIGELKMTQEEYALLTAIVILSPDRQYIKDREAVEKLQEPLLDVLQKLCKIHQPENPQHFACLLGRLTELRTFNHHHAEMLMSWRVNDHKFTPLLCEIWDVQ

By AC50 is commonly meant the midpoint of the concentration-response curve, whichever way the signal moves. Consider `C/C=C\C/C=C/CCCCCCCCOC(C)=O`, for which the outcome in assay [1], in [2], in [4], in [6], in assay [7] and in [8] was inactive. Besides, the result in assay [9], in assay [10], in assay [11], in assay [12] and in [13] was inactive. Besides, the AC50 in [3] was 30.1 µM (active); in [5], 100 µM (active).
`Cc1ccc2oc(=O)ccc2c1`: the result in assay [1], in [2], in assay [3], in assay [14], in [15] and in assay [16] was inactive. The compound was called inactive in [17], in assay [8], in [10], in assay [11], in [12] and in assay [13].
For the compound `CN(C)c1ccc(C(=N)c2ccc(N(C)C)cc2)cc1`, the outcome in [1], in [2], in assay [14], in assay [18], in assay [17] and in assay [8] was inactive. In addition, the call in [9], in assay [12] and in assay [13] was inactive. Further, the AC50 in [3] is 1.29 µM (active); in assay [5], 1.21 µM (active); in assay [10], 106 µM (active).
As to `Cc1cccc(C(=O)O)c1`, the compound was classed as inactive in [1], in assay [2], in [3], in assay [4], in assay [5] and in assay [16]. In addition, the compound was called inactive in assay [17], in assay [9], in assay [10] and in assay [12].
Consider `CC1(C)O[C@@H]2C[C@H]3[C@@H]4C[C@H](F)C5=CC(=O)C=C[C@]5(C)[C@@]4(F)[C@@H](O)C[C@]3(C)[C@]2(C(=O)CO)O1`, for which the outcome in assay [1], in [2], in assay [3], in [5], in assay [18] and in assay [17] was inactive. The outcome in [9], in assay [10] and in assay [12] was inactive. Besides, in assay [14], the AC50 is 9.67 µM (active).
